The results in this text go back to ChEMBL document CHEMBL5308541, “MAIP: An Open-Source Tool to Enrich High-Throughput Screening Output and Identify Novel, Druglike Molecules with Antimalarial Activity” (ACS Med Chem Lett, 2023).

The whole screen tested about 4,800 compounds, of which about 420 (8.8%) showed an effect of 50% or more. Only a selection was taken, and strong results are over-represented in it overall.

This test deals with Plasmodium falciparum. As to the kind of experiment: Confirmatory screen in NF54 nanoGlo assay, in single point, at 2uM, 72h. It counts as functional, Erythrocyte. The note with it: timepoint 72 hour.
Regarding `CC(C)(C)c1ccc(CNC[C@H](O)c2ccc(F)cc2F)cc1`, the % Inhibition (usually the percentage by which the read-out fell short of the control) came to 95%. With `Cc1ccc(CNc2ncnc(N)c2Cl)c(N2CCCC2)n1`, the “% Inhibition” value was 50%. As for `O[C@@H](CNCc1ccc2c(c1)CCO2)c1ccc(F)c(F)c1`, the figure is 61%. Regarding `CN1C2CCC1CC(OC(=O)C1CCC(C(=O)OC3CC4CCC(C3)N4C)(c3ccccc3)c3ccccc31)C2` (stereo not drawn), the “% Inhibition” value was found to be 49%. As for `CN(C)CC12CNCC1CN(c1ccnc3cc(Cl)ccc13)C2` (stereo not drawn), the “% Inhibition” value came out at 98%. With `Fc1ccc(N2CC[C@H](CN3CCC(c4c[nH]c5ccccc45)(c4c[nH]c5ccccc45)CC3)C2)cc1`, the “% Inhibition” value was 97%. Take `CN1CCC(N(C)c2ccccc2CNC[C@@H](O)c2cccc(Cl)c2)CC1`: the “% Inhibition” value worked out at 23%. As for `CN1CCN(c2ccc(C(F)(F)F)cc2NCc2cnc[nH]2)CC1`, the figure is 62%.
